# Most compounds without a hit are left out; they make up all but 1.1% or so of the library.
# BioA inh: BioA (M. tuberculosis) enzyme inhibition; actives 0.096% (n = 360,000); inhibition, % at 9.99 µM; purified M. tuberculosis BioA enzyme, plate reader; in the data active means inhibition above about 40%
# Yp Topo-I inh: blocks Yersinia pestis topoisomerase I activity; Y. pestis Topo-I cleavage product accumulation, plate reader; activity, % at 10 µM; actives 0.064% (n = 360,000); AID 504884; in the data active means activity above about 50%, passing the limit was not always enough
# PfHsp40 rescue: restores yeast growth despite PfHsp40 toxicity; S. cerevisiae expressing PfHsp40, growth rescue, ATP luminescence; growth rescue, % at 12.5 µM; actives 0.68% (n = 340,000); AID 504582; in the data active means growth rescue above about 28%, passing the limit was not always enough;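 further: yeast W303a lacking pdr1 and pdr3 grown in galactose medium; growth measured after three days at 30 °C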
# PrP 5UTR inh: inhibition of PrP 5' UTR reporter expression; cell-based PrP 5' UTR mRNA reporter, plate reader; inhibition, % (no concentration beside the values); AID 488862; actives 0.35% (n = 340,000); in the data active means inhibition above about 52%; further: 0 = median of the neutral control wells
# FadD28 binding: inhibitors of Mycobacterium tuberculosis FadD28 bisubstrate binding; inhibition, % at 12.5 µM; FadD28 bisubstrate probe binding, fluorescence polarization; actives 0.22% (n = 360,000); in the data active means inhibition above about 8.5%, passing the limit was not always enough
# The depositor's hits bear a star; nt = no result shown; ! = a repeat was not active.
SMILES,BioA inh,Yp Topo-I inh,PfHsp40 rescue,PrP 5UTR inh,FadD28 binding
COCC(=O)Nc1ccc2c(c1)[C@@H]1C[C@H](CC(=O)N3CCN(C)CC3)O[C@H](CO)[C@@H]1O2,-3,nt,nt,nt,nt
CCCCCCCNC(=O)C1(CC2CC(c3cccc(Br)c3)=NO2)CCN(C(=O)OC(C)(C)C)CC1 (configuration not stated),0,3,-1,-1,-4
O=C(c1ccccn1)N1C[C@H]2[C@@H](c3ccccc31)[C@H](CO)N2C(=O)Cc1ccccc1,2,nt,nt,nt,nt
c1ccc2sc(NC3=NCCN3)nc2c1,nt,-3,186*,-52,-5
Cc1cc(/C=C2\SC(=S)NC2=O)c(C)n1-c1cccc(O)c1,nt,-6,240*,-46,17*
O=S(=O)(c1ccc(SCc2ccc(Cl)cc2)nc1)N1CCCC1,-1,53*,1,-11,0
CS(=O)(=O)N(CC(=O)O)Cc1cccc(CN(CC(=O)O)S(C)(=O)=O)c1,-6,-8,0,-5,-1
COCC#Cc1cnc2c(c1)C(=O)N([C@H](C)CO)C[C@H](C)[C@H](CN(C)C(=O)c1ccc3c(c1)OCO3)O2,-2,nt,nt,nt,nt
COc1ccc(S(=O)(=O)Nc2ccc3c(c2)C(=O)N([C@@H](C)CO)C[C@H](C)[C@H](CN(C)S(=O)(=O)c2ccc(F)cc2)OCCCC[C@H](C)O3)cc1,-2,nt,nt,nt,nt
Cc1cc(O)c(C=O)c2c1C(=O)Oc1c(CO)c(O)c3c(c1O2)C(O)OC3=O (configuration not stated),1,-10,161*,-5,18*
CCC(=O)N1CC[C@@H]2[C@H]1c1cc(C#Cc3ccc(OC)cc3)ccc1N[C@@H]2CO,-1,nt,nt,nt,nt
Cc1ccc(-n2c(C)cc(/C=C3\SC(=O)NC3=O)c2C)cc1,0,-3,1,-51,3
COc1ccc(NS(=O)(=O)c2ccc(NC(=O)c3ccc(CN4CCOCC4)cc3)cc2)cc1,2,0,50*,-13,-5
COc1ccc(S(=O)(=O)Nc2ccc3c(c2)C(=O)N([C@H](C)CO)C[C@H](C)[C@H](CN(C)S(=O)(=O)c2ccc(C)cc2)O3)cc1,0,nt,nt,nt,nt
O=C(Nc1nncs1)c1ccc(S(=O)(=O)c2ccccc2)cc1,-2,2,173*,5,-1
O=c1c2ccccc2nc(-c2cccc(Cl)c2)n1O,nt,-4,236*,7,-1
N#CC1=C(N)OC2=C(CN(Cc3ccccc3)C/C2=C\c2cccnc2)C1c1cccnc1 (configuration not stated),26,9,0,-26,-1
CC(Cc1cccs1)NC(=O)Nc1ccc(Cl)c(Cl)c1 (configuration not stated),1,-1,131*,-39,-8
CC(CNC(=O)COc1ccccc1)OC(=O)Nc1ccc(Cl)c(Cl)c1 (configuration not stated),1,9,200*,-1,-4
CC12CCC(O)CC1=CCC1C2CCC2(C)C3=NN=CC3CC12 (configuration not stated),0,0,86*,-14,-1
COc1cc(Cl)cc(C(c2c(C(=O)O)[nH]c3ccccc23)c2c(C(=O)O)[nH]c3ccccc23)c1O,0,-12,5,-8,33*
CC(/C=C/c1ccco1)=N\NC(=O)c1cc(Cl)ccc1O,nt,-14,75*,-2,5
COc1ccc(C(=O)NC(=S)NNC(=O)c2ccc(O)cc2)cc1[N+](=O)[O-],-1,1,52*,-19,1
O=C(NCc1cccc(F)c1)[C@H]1[C@H](CO)[C@H]2Cn3c(ccc(-c4cccnc4)c3=O)[C@@H]1N2CC1CC1,3,nt,nt,nt,nt
Cc1cccc(Nc2nc(N)nc(-c3oc4ccccc4c3C)n2)c1,0,21,3,-87,-4
SMILES,BioA inh,Yp Topo-I inh,PfHsp40 rescue,PrP 5UTR inh,FadD28 binding
O=c1c2ccccc2sn1-c1ccc(F)cc1,1,0,102*,-33,1
Cn1ncc2c(Nc3ccc(Cl)cc3)ncnc21,3,4,2,-16,-3
CCCC(=O)Nc1ccc2c(c1)C(=O)N(C)C[C@@H](OC)[C@@H](C)CN(C(=O)c1cnccn1)[C@@H](C)CO2,0,nt,nt,nt,nt
COc1cc(NC(=O)COC(=O)CC(NC(C)=O)c2ccccc2)cc(OC)c1 (configuration not stated),2,2,0,-24,-1
O=C(Nc1ccc(-c2nc3ccccc3o2)cc1)C1CCCO1 (configuration not stated),-1,11,-3,-111,-5
CCc1ccc(-c2cc(C(=O)N3N=C(C(F)F)CC3(O)C(F)F)c3ccccc3n2)cc1 (configuration not stated),-2,-4,174*,-42,-4
O=c1cc(Nc2ccc3c(c2)OCCO3)[nH]c(=O)n1C1CCCCC1,-1,9,-1,-41,15*
O=C(Nc1nc(-c2ccccn2)cs1)c1ccc(Cl)s1,0,0,-1,15,-9
Cc1cccc(C(=O)NC(=S)NNC(=O)Cc2ccccc2)c1,nt,1,229*,-15,0
N#CCCN(C(=O)Nc1ccccc1)c1ccccc1,0,1,66*,-3,-5
Cc1cccc(NC(=O)Cn2c(=O)n3nc(CCn4nc(C)cc4C)nc3c3ccccc32)c1,1,1,3,-6,9.0*
C[C@@H]1CN([C@H](C)CO)C(=O)c2cc(C3=CCCCC3)cnc2O[C@H]1CN(C)C(=O)Nc1cccc(F)c1,6,nt,nt,nt,nt
COc1ccc(Cl)cc1C(=O)Nc1ccc(NC(C)=O)cc1,nt,3,-1,-9,-1
CN1C(=O)C2(N=c3ccccc3=N2)c2ccccc21,nt,3,55*,-13,1
O=C(C[C@@H]1C=C[C@H](NC(=O)C2CCOCC2)[C@@H](CO)O1)NCC1CCCCC1,2,nt,nt,nt,nt
Cc1ccccc1C(=O)NNC(=S)NC(=O)c1ccc(Cl)cc1Cl,nt,-9,395*,-32,2
O=C(CN1/C(=C(/O)c2ccccc2)C(=O)c2ccccc2S1(=O)=O)c1ccccc1,-3,2,80*,-19,0
CC(Oc1ccc(F)cc1)C(=O)Nc1ccccc1N1CCCCC1 (configuration not stated),1,65*,2,-11,-1
O=C(N[C@@H]1CC[C@@H](CCn2cc(-c3cccnc3)nn2)O[C@H]1CO)c1ccccc1F,12,nt,nt,nt,nt
N#C[C@H]1[C@H](c2ccccc2)[C@H](CO)N1C(=O)CN1CCOCC1,1,nt,nt,nt,nt
CC1Oc2cc3oc4c(O)c(O)ccc4c(=O)c3c(O)c2C1(C)C (configuration not stated),0,-16,335*,-43,2
Cc1ccccc1[N+](=O)[O-],-1,3,0,-11,-2
O=C(O)CCC1(CCC(=O)O)c2ccccc2-c2ccccc21,-8,-13,-3,-51,-1
COc1ccc(C(=O)NNC(=S)NC(=O)/C=C/c2cccs2)cc1,nt,4,74*,6,-2
COC(=O)c1ccc(NC(=O)Cn2c(-c3nonc3N)nc3ccccc32)cc1,nt,1,12,-17,-4
Fc1ccc(SCCc2ccccn2)cc1,0,50*!,-1,-22,-1
CCCC(=O)N1CC(=O)Nc2ccc(Br)cc2C1c1ccc(F)cc1 (configuration not stated),2,2,2,2,0
Cc1nc2ccccn2c1-c1csc(NCc2ccco2)n1,1,11,0,-10,-2
C[C@@H]1CCCCCCCCC(=O)OCCN[C@H](C)CCCCCCCCC(=O)OCCN[C@H](C)CCCCCCCCC(=O)OCCN1,2,-11,41*,-22,-1
COCC(=O)N1[C@@H]2c3ccc(-c4cccnc4)c(=O)n3C[C@@H]2[C@@H](CO)[C@@H]1C(=O)Nc1ccccc1,0,nt,nt,nt,nt

# Screening data from PubChem.
